# Laboratory results reported in PubChem BioAssay AID488969 (Vanderbilt High Throughput Screening Facility, 2010).
# Over roughly 110,000 compounds, “z-score” has its median near -0.1; the highest 2% begin near 2. The sample as a whole holds a higher share of the highest values than the screen did. Calls of active or inactive are those of the source.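 Rule for the calls: active = z-score in the third read window above 3 or below -3; inactive = the rest.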
# Molecular target: Metabotropic glutamate receptor 8 (Rattus norvegicus) (UniProt P70579)
# Sequence (P70579 whole entry, looked up): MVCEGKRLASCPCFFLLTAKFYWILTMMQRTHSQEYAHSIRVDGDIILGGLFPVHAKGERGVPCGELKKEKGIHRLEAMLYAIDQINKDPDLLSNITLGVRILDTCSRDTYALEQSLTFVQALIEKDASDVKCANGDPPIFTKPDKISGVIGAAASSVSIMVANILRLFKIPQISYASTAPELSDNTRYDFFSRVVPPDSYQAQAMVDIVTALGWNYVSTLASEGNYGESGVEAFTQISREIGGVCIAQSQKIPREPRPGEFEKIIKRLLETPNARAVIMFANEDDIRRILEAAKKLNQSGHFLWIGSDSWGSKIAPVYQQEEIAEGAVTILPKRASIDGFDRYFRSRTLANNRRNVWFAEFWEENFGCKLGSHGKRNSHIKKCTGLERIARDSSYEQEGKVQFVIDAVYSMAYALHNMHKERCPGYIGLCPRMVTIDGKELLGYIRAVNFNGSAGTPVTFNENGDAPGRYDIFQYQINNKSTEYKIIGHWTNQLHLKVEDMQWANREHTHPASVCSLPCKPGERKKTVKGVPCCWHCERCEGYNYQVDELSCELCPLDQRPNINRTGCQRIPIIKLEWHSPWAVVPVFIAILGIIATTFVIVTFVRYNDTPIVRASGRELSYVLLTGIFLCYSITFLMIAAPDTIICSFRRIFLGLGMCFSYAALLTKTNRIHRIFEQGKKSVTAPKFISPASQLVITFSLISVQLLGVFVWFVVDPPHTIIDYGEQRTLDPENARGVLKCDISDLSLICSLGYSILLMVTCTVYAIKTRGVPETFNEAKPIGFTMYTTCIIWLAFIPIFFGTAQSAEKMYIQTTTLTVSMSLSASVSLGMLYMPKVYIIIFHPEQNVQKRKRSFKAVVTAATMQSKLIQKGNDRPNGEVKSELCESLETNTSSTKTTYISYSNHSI
# Assay: rat mGluR8 modulators via GIRK flux, primary screen, cell-based, thallium flux, HTS (AID 488969)
# Conditions: HEK293 rat mGluR8, GIRK (G protein-gated inwardly rectifying potassium channel) thallium flux, FluoZin2; at 10 µM; stronger effect = higher value; submaximal glutamate (EC20) added with thallium
row,Structure (SMILES),z-score
1,CC(=O)c1cnn(-c2cc(Oc3ccc(F)cc3)ncn2)c1C,0.354
2,Cc1onc(-c2ccccc2)c1C(=O)Nc1sc2c(c1C#N)CCC(C)C2 (centres undefined),0.289
3,Cc1sc2ncn(CC(=O)NCCc3ccccc3)c(=O)c2c1C,0.251
4,CN(C)CCN1C(=O)c2oc3ccc(F)cc3c(=O)c2C1c1ccncc1 (centres undefined),-0.265
5,C=CCn1c(SCC(=O)Nc2sccc2C(N)=O)nc2sc(CC)cc2c1=O,-1.15
6,O=C(Cc1ccccc1)Nc1nc2ccccc2s1,0.548
7,CC1=CCC(C(=O)O)C(C(=O)Nc2nc3ccc(S(C)(=O)=O)cc3s2)C1 (centres undefined),0.387
8,COc1ccc(C(=O)C(CCCCC(CN(C)C)C(=O)c2ccc(OC)cc2)CN(C)C)cc1 (centres undefined),-0.494
9,Cc1cccc(Oc2ncc(-c3ccc(Cl)cc3)cn2)c1,0.0612
10,COc1cccc(N=Cc2c(O)n(-c3cccc(C)n3)c(=O)c3ccccc23)c1,-0.226
11,CCOC(=O)c1ccc(NC(=S)Nc2ccccc2)cc1,1.7
12,Cc1ccc(OCC(=O)N2N=C(C(F)(F)F)CC2(O)C(C)(C)C)cc1C (centres undefined),3.56 (active)
13,Cc1ccc(-c2nnn(CC(=O)N(c3ccccc3)C(C(=O)NC(C)(C)C)c3cccs3)n2)o1 (centres undefined),-0.243
14,Cc1ccsc1C(=O)NNC(=O)Nc1ccc(Cl)c(Cl)c1,-0.13
15,Cc1ccccc1OCCCC(=O)Nc1ccc2c(c1)OCO2,0.157
16,Cc1cc(NS(=O)(=O)c2ccc(NC(=O)c3oc4ccccc4c3C)cc2)no1,0.155
17,COc1cc(-n2c(C)nc3cc(C(=O)N4CCOCC4)ccc32)cc(OC)c1OC,-0.458
18,COc1ccc(CC(=O)n2c(CC#N)nc3ccccc32)cc1OC,0.0175
19,O=C(Nc1ccc(N2CCOCC2)cc1)C1CCCN(S(=O)(=O)c2cccc(C(F)(F)F)c2)C1 (centres undefined),2.63
20,CCNC(=S)N1CCN(c2ccc([N+](=O)[O-])cc2)CC1,0.99

row,Structure (SMILES),z-score
1,O=C(COC(=O)c1ccc(-c2nnc(-c3ccccc3)o2)cc1)c1ccccc1,-0.145
2,O=C(Nc1cc(Cl)ccc1N1CCCCC1)c1cccs1,-0.311
3,N#Cc1nc(COc2ccccc2)oc1N1CCN(c2cccc(Cl)c2)CC1,3.31 (active)
4,COCCN1C(=O)c2ccccc2C(C(=O)NCC2CCCO2)C1c1c[nH]c2ccccc12 (centres undefined),-0.121
5,COc1ccc(OCC(=O)O/N=C(\N)Cc2ccc(Cl)cc2Cl)cc1,0.353
6,COc1ccc(C)cc1S(=O)(=O)Nc1cccc(Cl)c1Cl,3.68 (active)
7,C=CCn1c(=N)n(CC(=O)c2ccc(Br)s2)c2ccccc21,-1.22
8,COC(=O)c1c(NC(=S)NC(=O)c2ccco2)sc2c1CCCC2,3.53 (active)
9,Cc1cc(C(=O)Nc2ccc(S(=O)(=O)Nc3onc(C)c3C)cc2)c(C)o1,0.0164
10,O=C(c1cnn2c(C(F)(F)F)cc(-c3ccco3)nc12)N1CCCc2ccccc21,-0.976
11,COc1ccc(/C=N/NC(=S)NC2CCS(=O)(=O)C2)cc1 (centres undefined),-0.113
12,COc1ccccc1C(=O)NCCn1cc(SCC(=O)Nc2cc(C)on2)c2ccccc21,-0.181
13,COc1ccccc1N1CCN(CC(=O)Nc2cc(F)ccc2C)CC1,0.0403
14,Cc1nn(C)c(C)c1/C=C1/SC(=S)NC1=O,0.492
15,CC(C)CCNC(=O)C(C)N(C(=O)Cn1nnc(-c2ccc(F)cc2)n1)C1CCCC1 (centres undefined),2.82
16,CNC(=O)C1CC(=O)N(c2ccc(C)cc2)C1 (centres undefined),0.338
17,N#CC1(Cc2ccc([N+](=O)[O-])cc2)c2ccccc2C=CN1C(=O)c1ccccc1 (centres undefined),2.08
18,CC1=NN(c2ccccc2)C(=O)C1N=Nc1ccccc1 (centres undefined),0.244
19,Fc1ccccc1N1CCN(CCCNc2ccc3nncn3n2)CC1,0.731
20,CCOc1ccc2nc(NC(=O)CS(=O)(=O)c3ccc(C)cc3)sc2c1,-0.503

row,Structure (SMILES),z-score
1,COc1ccc2c(c1)NC(=O)CC(c1ccccc1)=N2,-0.0551
2,O=C(c1ccco1)N1CCN(S(=O)(=O)c2ccc(S(=O)(=O)NC3CC3)cc2)CC1,-0.31
3,Cc1ccc2c(Cl)cc(Cl)c(OCC(=O)NCc3ccco3)c2n1,3.48 (active)
4,C/C(=N/NC(=O)CNc1ccc(C)cc1)c1ccc(Br)s1,0.214
5,Cc1ccc(NC(=O)C2CCCN(S(=O)(=O)c3cnc[nH]3)C2)cc1F (centres undefined),-0.00916
6,O=C1OCCC1Sc1nnc(-c2ccc(Cl)cc2)n1Cc1ccccc1 (centres undefined),-0.478
7,O=C(Nc1nnc(-c2ccc3c(c2)CCCC3)o1)C1COc2ccccc2O1 (centres undefined),7.22 (active)
8,O=C(CSCc1cnn(-c2ccccc2)c1-n1cccc1)NCc1ccc2c(c1)OCO2,0.533
9,COc1ccc(/C(O)=C/C(=O)C(=O)NNC(=O)C(O)(c2ccccc2)c2ccccc2)cc1,-0.343
10,NC(=O)N1CCN(C(=O)c2ccco2)CC1,0.536
11,Cn1nnnc1SCC(=O)Nc1ccccc1C(=O)NC1CC1,0.311
12,CC(=C/c1ccccc1)/C=N/n1c(-c2ccco2)n[nH]c1=S,2.16
13,Cc1cc2c(C)nc3ccccc3c2o1,-0.371
14,Cc1cccc(Nc2nc(N)c([N+](=O)[O-])c(N3CCCC(C)C3)n2)c1 (centres undefined),-0.0648
15,CC(C)COC(=O)CNc1n[nH]c(=S)[nH]c1=O,1.98
16,COc1ccc(C)cc1NC(=O)c1ccccc1NS(=O)(=O)c1cccc2cccnc12,2.02
17,O=C1CCC(/C=C/c2ccccc2)=NN1Cc1ccccc1Cl,-0.293
18,O=C(CCN1C(=O)c2ccccc2S1(=O)=O)N1CCN(c2ccccc2)CC1,-0.363
19,CC(=O)N1N=C(c2ccco2)CC1c1ccc(C)cc1 (centres undefined),0.0902
